# Most compounds without a hit are left out; they make up all but 3.5% or so of the library.
# Pf apPOL inh = Pf-apPOL inhibitors, biochemical, fluorescence; 210,000 tested, 0.25% active; AID 1794808, 2022; Recombinant Pf-apPOL, molecular beacon fluorescence, 1.5 h; Plasmodium falciparum apicoplast DNA polymerase (apPOL); inhibition, % at 10 µM
# mHTT CaM bind = mutant huntingtin-calmodulin interaction inhibitors – biochemical, AlphaScreen, primary screen; P42858; AlphaScreen His-mHTT/GST-CaM binding, luminescence; inhibition, % at 15 µM; 190,000 tested, 3.6% active;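 note: 0% = both proteins with DMSO and 100% = one protein alone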
# * = called active by the depositor; i = inactive; · = no result given. Cut-off read from the data, not from the text of the source: active = inhibition above about 50%; inactive = the rest.
SMILES,Pf apPOL inh,mHTT CaM bind
O=C(CN1CCN(C(=O)c2ccco2)CC1)Nc1c2c(nc3c1CCC3)CCCC2,-3,2
Cc1ccc(CNC(=O)C2CCN(c3ccc(N4CCCCC4)nn3)CC2)cc1,-6,-9
CCN1C(=O)Cc2ccccc2C1C(=O)N(C)C (stereo not drawn),0,-4
Cc1ccc(O)c(N=Cc2cccc([N+](=O)[O-])c2O)c1,-1,20
Cn1cc(C(=O)Nc2ccc3c(c2)CCC3)c2ccccc2c1=O,2,50*
Cc1ccc(OCC(=O)N2CCCCC2CCN2CCCCC2)cc1C (stereo not drawn),-7,54*
COCCC1CCN(C(=O)c2ccc(F)cc2Cl)CC1,-4,-4
Cc1c(Cc2ccccc2)sc(NC(=O)CCc2ccccc2)c1C(N)=O,-10,52*
CCOC(=O)N1CCN(Cc2ccc(F)c(Br)c2)CC1,2,-2
C=CCNC(=O)C(=O)Nc1cc(OC)ccc1OC,-7,-4
Cc1ccc(CN2C(=O)N(c3cccc(F)c3)c3ncccc3S2(=O)=O)cc1,-4,3
COc1ccc(C(C)=O)cc1OC(=O)c1cc2cccc(OC)c2oc1=O,3,-2
O=C(c1cc2c(s1)CCC(C(=O)N1CCCCCC1)C2)N1CCOCC1 (stereo not drawn),-1,2
O=C(NCC1CCN(C(=O)COc2ccccc2)CC1)C(=O)Nc1cccnc1,-8,-3
CCn1c(=O)c2cc(C(=O)Nc3ccc(C(F)(F)F)cc3)nn2c2ccccc21,-1,-6
CCC[C@H]1[C@@H](OC(=O)N2CCN(c3ccccc3)CC2)CC[C@@]23CCCN2C(=O)CCC[C@@H]13,-5,99*
Cc1nc(C)c2c(n1)N(CC1CCCCC1)C(=O)CC2,50*,6
C[C@@H]1CC=C[C@H]2[C@H]1C(=O)N(Cc1ccccc1)[C@H]2c1ccc(-c2ccoc2)cc1F,-7,60*
COc1ccc(CC2CCN(S(=O)(=O)c3ccccc3)CC2)cc1,-2,-43
O=C1Nc2ccc(Br)cc2/C1=C/c1ccc(Cl)cc1,-6,26
COc1ccc(-n2nc3c(c2NC(=O)c2cccc(Br)c2)CSC3)cc1,100*,45
O=C(Nc1ccc2c(c1)OCO2)C1CC(=O)N(CCc2c[nH]c3ccc(Cl)cc23)C1 (stereo not drawn),-4,82*
CS(=O)(=O)c1cccc(C(=O)Nc2nnc(-c3ccno3)o2)c1,45,95*
Nc1ccc2cc3ccc(N)cc3nc2c1,·,55*
COc1cc(C=C2Oc3c(ccc4c3CN(CCN3CCOCC3)CO4)C2=O)cc(OC)c1OC,-36,89*
SMILES,Pf apPOL inh,mHTT CaM bind
O=C(Nc1nc(-c2ccccc2)cs1)c1ncn[nH]1,-1,24
Cc1ccc(-c2nc(-c3ccc4c(c3)oc(=O)n4C)no2)cc1C,3,-10
Cn1nc(-c2nc(-c3ccc(F)cc3)no2)c2c1CCN(C(=O)NC(C)(C)C)C2,-1,1
Cc1ccc(CCNC(=O)c2c[nH]n3c(=O)c(Cc4ccccc4F)c(C)nc23)cc1,-15,31
O=C1Nc2ccccc2C1=Nc1ccc(Nc2ccccc2)cc1,2,100*
O=c1/c(=C/c2cccc(Br)c2)sc2n1CN(c1ccccc1)CN=2,-5,-5
Cc1ccc(N2C(=O)CSC2c2ccc([N+](=O)[O-])cc2)cc1 (stereo not drawn),0,8
CCc1ccc(C2C(C#N)=C(N)N(c3ccc(F)cc3)C3=C2C(=O)CCC3)s1 (stereo not drawn),-1,27
COc1ccc(OC)c(/C=C2\C(=O)Nc3ccc(Br)cc32)c1,-1,54*
Cc1cc(C)c2oc(=O)cc(COc3ccc4c(=O)c(-c5ccc6c(c5)OCCO6)coc4c3)c2c1,-4,-5
CCN1CCN(C/C=C/c2ccccc2)CC1,-2,-6
COc1cc2c(cc1OC)C(COc1ccccc1OC)N(C(=O)c1ccccc1OC)CC2 (stereo not drawn),-6,37
COc1ccc(-c2c3c(=O)n(C)c(=O)n(C)c3cn2C)cc1,90*,3
Cc1ccc(NC(=O)Cn2c(-c3ccccc3F)nc3ccccc3c2=O)cc1Cl,-1,12
Cc1cc(C)c2c(c1)[nH]c1nnc(SCC(=O)NCc3ccccc3)nc12,-4,8
COc1cc(/C=C2\C(=O)NN(c3ccc(C)c(C)c3)C2=O)cc(OC)c1OC,11,50
Cc1cc(C)c(S(=O)(=O)n2cnc3ccccc32)c(C)c1,-2,-4
O=C1CC(CNS(=O)(=O)c2cccc(C(F)(F)F)c2)CN1c1ccc(Cl)cc1 (stereo not drawn),-2,46
Cc1ccc(S(=O)(=O)N=C2C=CC(=O)C=C2)c(C)c1,-7,39
O=C(Nc1cccc(Cl)c1)c1cc(S(=O)(=O)NCCC2=CCCCC2)ccc1F,-3,24
O=C(c1ccco1)N1CCN(C2=NN=C(c3cccs3)CS2)CC1,50*,96*
O=[N+]([O-])c1cc(CN2CCC(c3ccccc3)C2)c(O)c2ncccc12 (stereo not drawn),-1,100*
Cc1cc[n+](CC(=O)c2ccc(Br)cc2)c2ccccc12,0,13
O=C(NCc1cccnc1)C(=O)NCc1cccnc1,1,-5
Cn1c(C2CCN(C(=O)c3ccoc3)C2)nc2cccnc21 (stereo not drawn),2,2
SMILES,Pf apPOL inh,mHTT CaM bind
N#Cc1cccc(-c2cn3c(n2)N(C(=O)COc2ccccc2)CCC3)c1,-1,55*
CCCC(=O)N1CCN(c2nc(C(C)C)c3c(c2C#N)CC(C)(C)OC3)CC1,89*,0
O=C(Cc1c[nH]c2ncccc12)NCc1ccccc1Cl,-1,-14
Cc1ccccc1Cc1c(C)nc2c(C(=O)NC3CCCC3)cnn2c1C,-9,-1
CCCCN(C)CCCNC(=O)CN1C(=O)/C(=C/c2cccc(Cl)c2)Sc2ccccc21,1,98*
O=C(c1cc(-c2ccccc2)nc2ccccc12)N1CCCC1,8,8
CCCNC(=O)c1cc(=O)[nH]c2ccc(F)cc12,-4,1
CC(C)(C)c1cc(CCC(=O)NNC(=S)NC(=O)c2ccccc2)cc(C(C)(C)C)c1O,-271,58*
CC(CC(=O)N1CCN(c2cccc(Cl)c2)CC1)c1ccccc1 (stereo not drawn),-16,22
Cc1ccc2nc(NC(=O)CSc3ccc(-c4ccco4)nn3)sc2c1,74*,85*
CCSc1ccc(-c2cccc(NC(=O)COC)c2)nn1,-2,5
O=[N+]([O-])c1ccc2cc(Br)c3ccccc3c2c1,2,·
CC12CCC3C(CCC4CCCCC43C)C1CC(c1nc3ccccc3[nH]1)=C2O (stereo not drawn),-1,-1
COc1ccc(-c2cc(-c3ccccc3)nc(=O)[nH]2)cc1,-6,3

# From PubChem BioAssay
